This is part of a sample that, as a whole, favours compounds with a hit. Of some 79,000 tested, about 15% had one in any assay. Cut-off read from the data, not from the text of the source: active = growth inhibition above about 70%; inactive = the rest.
Legend:
[1] = NCI Yeast Anticancer Drug Screen. Data for the rad50 strain (AID 155);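 note: 0% = growth of vehicle-only cultures of the same strain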; conditions: S. cerevisiae rad50 strain growth inhibition; at 50.0 µM; active compounds read high
Procedure, shortened: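 Genetically altered yeast (DNA repair pathway); compound treatment; growth inhibition vs vehicle ctrl.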

[2] = NCI Yeast Anticancer Drug Screen. Data for the mec2-1 strain (AID 157); conditions: S. cerevisiae mec2-1 strain, at 50.0 µM, active compounds read high
Procedure, shortened: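 Cells of the genetically defined mec2-1 yeast strain are incubated with test compound. Inhibition of growth is calculated against vehicle-treated controls.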

[3] = NCI Yeast Anticancer Drug Screen. Data for the sgs1 mgt1 strain (AID 161);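 note: 0% = growth of cultures given vehicle only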; conditions: S. cerevisiae sgs1 mgt1 strain, at 50.0 µM, active compounds read high
Procedure, shortened: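 Inhibition of yeast growth, normalised to vehicle-treated controls, is reported for a strain bearing genetic alterations in DNA damage repair.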

[4] = NCI Yeast Anticancer Drug Screen. Data for the cln2 rad14 strain (AID 165);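 note: 0% = growth equal to vehicle treated cultures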; conditions: S. cerevisiae cln2 rad14 strain, at 50.0 µM, active compounds read high
Procedure, shortened: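 The screen exposed genetically defined yeast (cln2 rad14) to test compounds and scored growth inhibition relative to vehicle-treated controls.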

[5] = NCI Yeast Anticancer Drug Screen. Data for the bub3 strain (AID 167); conditions: S. cerevisiae bub3 mutant strain, at 50.0 µM, active compounds read high
Procedure, shortened: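 Yeast carrying a defined mutation is treated with each compound, and growth is compared with that of vehicle-exposed cells to give inhibition.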

[6] = NCI Yeast Anticancer Drug Screen. Data for the mlh1 rad18 strain (AID 175); conditions: S. cerevisiae mlh1 rad18 strain growth inhibition; at 50.0 µM; active compounds read high
Procedure, shortened: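 Compound-treated yeast growth, normalised to vehicle controls. Strain bears defined DNA repair mutations.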

Measured: growth inhibition

c1ccc(CC2NCCc3c2[nH]c2ccccc32)cc1 (stereo unspecified)
inactive: [1] -14.2% | [2] 2.9% | [3] -5.05% | [4] -6.2% | [5] -11.9% | [6] 1.5%

CCN(CC)c1ccc(/C=C2\CCc3ccc([N+](=O)[O-])cc3C2=O)cc1
inactive: [1] 1.95% | [2] -14.7% | [3] 6.2% | [4] -3.75% | [5] 3.8% | [6] -7.95%

Cc1cc(=O)[nH]c(NN2C(Cl)C(=O)C2c2cccc(Cl)c2)n1 (stereo unspecified)
inactive: [1] -5.85% | [2] -34.1% | [3] -9.4% | [4] 2.6% | [5] -10.5% | [6] -33%

NC(=O)c1cccc2c1OCO2
inactive: [1] -8.75% | [2] 9.7% | [3] -7.35% | [4] -10.6% | [5] -0.6% | [6] -5.25%

CCOc1cc(F)cc([N+](=O)[O-])c1
inactive: [1] -11.6% | [2] 5.3% | [3] -20.9% | [4] -14.9% | [5] 19.1% | [6] 5.7%

COc1ccc(I)cc1
inactive: [1] -1.85% | [2] -15.8% | [3] 3.65% | [4] -2.2% | [5] -3.5% | [6] 2.35%

N#CCC(c1ccccc1)(c1ccccc1)c1ccccc1
inactive: [1] 46.4% | [2] 34.8% | [3] 45.9% | [4] 37.1% | [5] 52.4% | [6] 39.6%

CCCCNC(=O)c1cc2c(cc1Cl)Sc1nccn1S2(=O)=O
inactive: [1] -1.1% | [2] -0.3% | [3] 1.35% | [4] 9.2% | [5] 43.9% | [6] 28.6%

C/C(=N\NC(C)(C)C)c1sc(-c2nc(C)c(/C(C)=N/NC(C)(C)C)s2)nc1C
inactive: [1] 46.5% | [2] 3.9% | [3] -7.5% | [4] -20.6% | [5] 22.1% | [6] 21.8%

Cc1cc2c(-c3ccc(Cl)cc3)oc(-c3ccc(Cl)cc3)c2cc1C
inactive: [1] -7.35% | [2] 15.8% | [3] -6.35% | [4] 2.85% | [5] -15.4% | [6] -9.5%

CN(C)/C(N)=N\C(N)=Nc1cc2ccccc2c2ccccc12
inactive: [1] 1.3% | [2] -9.55% | [3] -0.2% | [4] -23.2% | [5] 2.25% | [6] -0.55%

COc1cc(CC2c3cc(OC)c(OC)cc3CCN2C)ccc1O (stereo unspecified)
inactive: [1] -22.3% | [2] -17.9% | [3] -5.75% | [4] -9.2% | [5] -15.6% | [6] -3.35%

COC(=O)C(Cc1cc(OC)c(OC)c(OC)c1)(NC(=O)c1ccccc1)P(=O)(OC)OC (stereo unspecified)
inactive: [1] -14.2% | [2] -1.75% | [3] -38.4% | [4] -51.6% | [5] 1.05% | [6] -9.7%

O=C1OC(c2ccc([N+](=O)[O-])cc2)=N/C1=C\c1ccccc1
inactive: [1] 1.85% | [2] 4.5% | [3] 11.1% | [4] 5.45% | [5] 6.25% | [6] -11.5%

O=C(Nc1ccc(Cl)cc1)Nc1nnc(-c2ccc(F)cc2)o1
inactive: [1] 5.5% | [2] 9.25% | [3] 7.75% | [4] -70.3% | [5] -25% | [6] 17.4%

Cc1ccc(-c2cc(=O)c3cc(C)c(C)c(C(=O)O)c3o2)cc1[N+](=O)[O-]
inactive: [1] -20.7% | [2] -5.1% | [3] -1.05% | [4] 12.2% | [5] 2% | [6] 31.1%

Cn1c(=O)c2c(nc(N/N=C/c3ccccc3C(=O)O)n2C)n(C)c1=O
inactive: [1] -14.2% | [2] -3.15% | [3] -7.9% | [4] 12.3% | [5] -66.5% | [6] -15.3%

ClCc1nnc(-c2ccccc2)o1
inactive: [1] 14.8% | [2] -2.9% | [3] -16.2% | [4] -43% | [5] -16.2% | [6] -4.75%

COS(=O)(=O)Cc1ccccc1
inactive: [1] -21.6% | [2] -15% | [3] -16.8% | [4] -19.2% | [5] -12.3% | [6] 8.45%

O=C1NC(N2CCCCC2)=N/C1=C\c1cccs1
inactive: [1] 2.5% | [2] 2.2% | [3] -12.9% | [4] 7.05% | [5] -11.8% | [6] -29.4%

CC(=O)Nc1cc2c(cc1Br)-c1ccccc1C2=O
inactive: [1] -15% | [2] -3.5% | [3] 15.4% | [4] -31.7% | [5] 9.45% | [6] -2.15%

COC(=O)c1[nH]c(=O)c(C#N)c(C(=O)OC)c1-c1ccc(F)cc1
inactive: [1] -4.55% | [2] -24.5% | [3] -15.4% | [4] -2% | [5] -21.2% | [6] -0.05%

CNC(=O)OC(COC)CN1CCN(c2ccccc2C)CC1 (stereo unspecified)
inactive: [1] -25.8% | [2] -47.8% | [3] -10.6% | [4] -1.25% | [5] -8.3% | [6] -6.5%

Cn1c(C2CCc3cc(O)ccc3C2)cccc1=O (stereo unspecified)
inactive: [1] -26.8% | [2] 13.1% | [3] -4.25% | [4] -19.6% | [5] 14.7% | [6] -4.35%

O=C1/C(=C/c2ccc(Cl)cc2)Oc2ccccc21
inactive: [1] -31.4% | [2] -7.05% | [3] -18.9% | [4] 1.4% | [5] -8.1% | [6] -19.6%

NC1CCCCCC1
inactive: [1] 2.95% | [2] -7.25% | [3] 0.8% | [4] 3.25% | [5] 8.45% | [6] -2.4%

Cc1cc(-n2nnc(C(=O)O)c2-c2ccccc2)c2ccc(Cl)cc2n1
inactive: [1] -19.1% | [2] -4.35% | [3] -12.1% | [4] -35% | [5] -8.9% | [6] 4.1%

COC(=O)c1cc(NC(=O)Nc2ccc(Cl)cc2[N+](=O)[O-])cc(C(=O)OC)c1
inactive: [1] -21.4% | [2] -13.3% | [3] -14.1% | [4] -68.2% | [5] -2.35% | [6] -11.1%

Cc1ccc(S(=O)(=O)NC(=O)NCc2cccc(Cl)c2)cc1
inactive: [1] -0.3% | [2] 28.2% | [3] 19.8% | [4] -15.6% | [5] 13.9% | [6] 6.3%

Brc1cc2c(cc1C=NC1CCCCC1)OCO2
inactive: [1] 25.6% | [2] 22.8% | [3] -4.05% | [4] 6.8% | [5] 18.8% | [6] 43.7%

CSC(N)=NC1CCCCC1
inactive: [1] -7.35% | [2] 0.1% | [3] -6.05% | [4] -30.4% | [5] 35.9% | [6] 6.15%

O=C(O)/C=C/c1ccc(Oc2ccccc2C(=O)O)o1
inactive: [1] -3.45% | [2] -7.15% | [3] 5.05% | [4] 2.3% | [5] -1.2% | [6] -2.25%

CCN(Cc1cccc(S(=O)(=O)O)c1)c1ccc(C(=C2C=CC(=[N+](CC)Cc3cccc(S(=O)(=O)O)c3)C=C2)c2ccc(O)cc2S(=O)(=O)O)cc1
inactive: [1] -115% | [2] -127% | [3] -71.2% | [4] -110% | [5] -136% | [6] -137%

C1=C2CCc3ccc(o3)CCC(=C1)O2
inactive: [1] 7.55% | [2] 14.8% | [3] 10.2% | [4] -23.7% | [5] -0.05% | [6] 1.35%

Nc1ccn(CCO)c(=O)n1
inactive: [1] -3.95% | [2] 2.05% | [3] -23.2% | [4] -0.8% | [5] -5.3% | [6] -7.95%

CN(C)Cc1c(-c2ccc(Br)cc2)oc(-c2ccc(Br)cc2)c1Br
inactive: [1] -31.1% | [2] -8.7% | [3] -13.9% | [4] -10.4% | [5] 4.5% | [6] 7.2%

CCCCCSC1CCCC1
inactive: [1] 35% | [2] -10% | [3] 7.65% | [4] -2.2% | [5] 9.5% | [6] 28.7%

CCC(=O)c1ccc(OC(C)=O)cc1
inactive: [1] 36% | [2] -4.75% | [3] -4.85% | [4] -23.4% | [5] 5.7% | [6] 4.65%

N#Cc1c(Cl)cccc1N1CCSCC1
inactive: [1] 1.75% | [2] -20.8% | [3] 15.3% | [4] 18.2% | [5] -0.9% | [6] 0.1%

CN(C)c1ccc(/C=C/C(=O)CC(=O)/C=C/c2ccc(N(C)C)cc2)cc1
inactive: [1] 22.2% | [2] 21.3% | [3] -28.2% | [4] -27.4% | [5] -4.3% | [6] 0.8%

CC(C)(C)OC1COCCO1 (stereo unspecified)
inactive: [1] 12.1% | [2] -5.35% | [3] 8.35% | [4] 1.3% | [5] 8% | [6] 13.8%
